Test results: PubChem BioAssay (NCATS)
“And” between values parts separate entries of the source, which are not always exact repeats. Equal values may be shown once. Records with an inconclusive call do not appear. A call without a number means that no potency is given here. Unmarked numbers belong to inactive results. The source made the active and inactive calls. The call rests on the fitted dose curve; in most records, active means well fitted curve in the direction sought with a large enough effect; inconclusive means small, poorly fitted or top-dose-only effect, or another doubt; inactive means no such curve, though single readings can be large; an effect the other way counts as inactive or inconclusive.

Assays:
[1] = target: Cytochrome P450 3A7 (Homo sapiens) (UniProt P24462); test: Cytochrome P450 family 3 subfamily A member 7 (CYP3A7) small molecule antagonists: luciferase biochemical qHTS assay (AID 1963596); further: nearly all actives have a fitted effect of over 40% in size
Chain of Cytochrome P450 3A7 (Homo sapiens) (P24462 whole entry, looked up): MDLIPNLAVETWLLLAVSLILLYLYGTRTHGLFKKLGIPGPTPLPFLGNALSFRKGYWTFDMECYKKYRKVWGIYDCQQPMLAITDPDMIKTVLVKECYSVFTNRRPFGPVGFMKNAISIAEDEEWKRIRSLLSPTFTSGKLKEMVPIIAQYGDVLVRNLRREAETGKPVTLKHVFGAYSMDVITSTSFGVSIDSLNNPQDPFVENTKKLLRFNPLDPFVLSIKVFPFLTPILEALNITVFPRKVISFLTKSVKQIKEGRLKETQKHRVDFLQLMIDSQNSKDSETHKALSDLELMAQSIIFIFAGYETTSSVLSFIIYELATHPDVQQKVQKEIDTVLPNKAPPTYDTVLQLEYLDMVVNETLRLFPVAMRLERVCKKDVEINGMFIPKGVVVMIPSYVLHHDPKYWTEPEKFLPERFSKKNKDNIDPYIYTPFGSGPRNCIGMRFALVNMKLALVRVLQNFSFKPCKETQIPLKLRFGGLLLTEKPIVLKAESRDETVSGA
Procedure, shortened: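 Recombinant CYP3A7 P450-Glo luminescent assay: enzyme-proluciferin substrate mix preincubated with compound 10 min at room temperature, reaction started with NADPH regeneration system for 1 h. Luciferin detected by luminescence; ketoconazole as positive control.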

[2] = Viability qHTS for spleen associated tyrosine kinase inhibitor (SYKi) drug resistant MV4-11 cells (AID 1963824); further: nearly all actives have a fitted effect of over 35% in size; further: potency means the concentration at half of the fitted maximal effect
Procedure, shortened: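 SYK-inhibitor-resistant MV4-11 AML cells were seeded at 500 per well onto compound and cultured 72 hours (37 °C, 5% CO2). CellTiter-Glo was then added, and after 10 min at room temperature, luminescence gave viability.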

[3] = Cellular viability qHTS for adrenocortical cancer (ACC) cell line SW-13 (AID 1963989); settings: SW-13 ACC cells viability, CellTiter-Glo, 48 h; activity (max response): stronger effect = lower value; further: nearly all actives have a fitted effect of over 65% in size; further: potency means the concentration at half of the fitted maximal effect;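 on activity (max response): cells grown in serum-free medium with ITS supplement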
Procedure, shortened: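 Compound titrations (up to 46 uM final, in DMSO) were applied to SW-13 cells for 48 h at 37C/5% CO2. Reading used CellTiter-Glo after 20 min at room temperature; fitted curves yielded IC50 and efficacy.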

[4] = Cellular viability qHTS for adrenocortical cancer (ACC) cell line NCI-H295R (AID 1963990); further: nearly all actives have a fitted effect of over 60% in size; further: potency means the concentration at half of the fitted maximal effect
Procedure, shortened: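 Readout: CellTiter-Glo luminescence, 20 min RT. Exposure: 48 h, 37C/5% CO2. Cells: NCI-H295R, ITS-DMEM serum-free. Range: up to 46 uM. Analysis: 4PL fit, IC50 plus efficacy.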

[5] = Viability qHTS for spleen associated tyrosine kinase inhibitor (SYKi) naive MV4-11 cells (AID 1963823); further: nearly all actives have a fitted effect of over 40% in size
Procedure, shortened: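 SYKi-naive MV4-11 AML cells, 500 per well, were exposed to library compounds for 72 hr at 37 C, 5% CO2. Viability was then read by CellTiter-Glo luminescence after 10 min at room temperature.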

[6] = Quantitative highthroughput screen to assess conditional lethalithy of NOMO1 cells grown in RPMI1640 with untreated serum (RPMI+s) (AID 1963876); further: potency means the concentration at half of the fitted maximal effect; nearly all actives have a fitted effect of over 35% in size
Procedure, shortened: (§1)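 Each medium arm—HPLM with 10% dialyzed FBS, or RPMI1640 with 5 mM glucose and 10% untreated or dialyzed FBS—was screened against an 11-point, 3-fold compound titration for 48 h at 37 °C, with CellTiter-Glo luminescence as endpoint.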

[7] = Quantitative highthroughput screen to assess conditional lethalithy of P12 Ichikawa cells grown in Human Plasma-Like Medium with dialyzed fetal bovine serum (HPLM+ds) (AID 1963879); settings: Potency: viability; further: potency means the concentration at half of the fitted maximal effect; nearly all actives have a fitted effect of over 35% in size
Procedure, shortened: as §1

For COc1cccc([C@@]2(O)CCCC[C@@H]2CN(C)C)c1, the Potency [1] was “inactive”, the Potency [2] was “inactive” and the activity (max response) [3] was 2.96%. For the same compound, the Potency [4] was “inactive”.

In the case of OCCOc1ccccc1, the Potency [1] is reported as “inactive”, the Potency [2] is reported as “inactive” and the activity (max response) [3] is reported as 8.17%.

With C#C[C@]1(O)CC[C@H]2[C@@H]3CCC4=CC(=O)CCC4=C3C=C[C@@]21CC the Potency [1] was “inactive”, the Potency [2] was “inactive” and the activity (max response) [3] was 13.9%. For the same compound, the Potency [4] was “inactive”.

With C[C@H](N)[C@H](O)c1ccc(O)c(O)c1 the Potency [1] was “inactive”, the Potency [2] was “inactive” and the activity (max response) [3] was 5.15%. The Potency [4] was “inactive”.

With O=C(O)CCCCCCNC1c2ccccc2CCc2ccccc21 the Potency [1] was “inactive”, the Potency [2] was “inactive” and the activity (max response) [3] was 1.72%. For the same compound, the Potency [4] was “inactive”.

For Oc1cccc2cccnc12, the Potency [1] was “inactive”, the Potency [5] was “inactive” and the activity (max response) [3] was -4.07% and 11.1%. For the same compound, the Potency [4] was “inactive”.

For c1cncc(OC[C@@H]2CCN2)c1, the Potency [1] was “inactive” and the Potency [2] was “inactive”.

For CC(=O)NC1CCSC1=O (stereo not drawn), the Potency [1] was “inactive”, the Potency [2] was “inactive” and the activity (max response) [3] was 9.14%. The Potency [4] was “inactive”.

With CCCCCCC(=O)CCCCCC/C=C/C[C@@H](O)[C@H](O)[C@@](N)(CO)C(=O)O the Potency [1] was “inactive”, the Potency [2] was “inactive” and the activity (max response) [3] was -4.81%. The Potency [4] was “inactive”.

In the case of CCOCCOC(C)=O, the Potency [1] is reported as “inactive” and the activity (max response) [3] is reported as 7.41%.

For Cc1cc(C(=O)CN2CCCC2)c(C)n1-c1ccc(F)cc1, the Potency [1] was “inactive” and the Potency [2] was 16.4 µM (active).

In the case of C[C@H]1CNCCc2ccc(Cl)cc21, the Potency [1] is reported as “inactive”, the Potency [2] is reported as “inactive” and the activity (max response) [3] is reported as -1.47%.

With C[C@@H]1O[C@@H](O[C@H]2C[C@@H](O)[C@]3(CO)[C@H]4[C@H](O)C[C@]5(C)[C@@H](C6=CC(=O)OC6)CC[C@]5(O)[C@@H]4CC[C@]3(O)C2)[C@H](O)[C@H](O)[C@H]1O the Potency [1] was “inactive”, the Potency [2] was 84.1 nM (active) and 63.2 nM (active) and 33.2 nM (active) and the Potency [3] was 20.6 nM (active) and 44.7 nM (active). The Potency [4] was 36.6 nM (active) and 56.2 nM (active).

With C[C@@H](CN1CCC(n2c(=O)[nH]c3cc(Br)ccc32)CC1)NC(=O)[C@@H]1C[C@H]1c1ccccc1 the Potency [1] was “inactive” and the Potency [2] was 6.51 µM (active).

With CCN[C@H](C)Cc1cccc(C(F)(F)F)c1 the Potency [1] was “inactive”, the Potency [5] was “inactive” and the activity (max response) [3] was -4.65%. The Potency [4] was “inactive”.

For CCCCn1cc(C(=O)c2cccc3ccccc23)c2ccccc21, the Potency [1] was “inactive” and the Potency [2] was 18.4 µM (active).

In the case of CC1=C(C(=O)O)N2C(=O)[C@@H](N)[C@H]2SC1, the Potency [1] is reported as “inactive” and the activity (max response) [3] is reported as 6.68%.

In the case of c1ccc(N2CCNCC2)cc1, the Potency [1] is reported as “inactive”, the Potency [2] is reported as “inactive” and the activity (max response) [3] is reported as 12.6%. The Potency [4] was “inactive”.

With COCC1(CO)C(=O)C2CCN1CC2 (stereo not drawn) the Potency [1] was “inactive”, the Potency [6] was 20.9 µM (active) and the Potency [7] was 11.8 µM (active). It also gave an activity (max response) [3] of 9.27%.

For Nc1ccccc1C(=O)OCC(O)CO (stereo not drawn), the Potency [1] was “inactive”, the Potency [2] was “inactive” and the activity (max response) [3] was 6.9%.

In the case of Nc1ccccc1C(=O)O, the Potency [1] is reported as “inactive”, the Potency [5] is reported as “inactive” and the Potency [4] is reported as “inactive”.

In the case of c1ccc(C2CC2)c(OCC2=NCCN2)c1, the Potency [1] is reported as “inactive”, the Potency [2] is reported as “inactive” and the activity (max response) [3] is reported as -5.68%.

In the case of O=C(O)Cc1ccccc1, the Potency [1] is reported as “inactive”, the Potency [2] is reported as “inactive” and the activity (max response) [3] is reported as -6.54%. The Potency [4] was “inactive”.

In the case of CC(C)NCC(O)c1ccc([N+](=O)[O-])cc1 (stereo not drawn), the Potency [1] is reported as “inactive” and the activity (max response) [3] is reported as -6.95%.

In the case of CCCC[N+]1(C)[C@@H]2CC(OC(=O)[C@H](CO)c3ccccc3)C[C@H]1[C@@H]1O[C@@H]12 (stereo partly drawn), the Potency [1] is reported as “inactive”, the Potency [2] is reported as “inactive” and the activity (max response) [3] is reported as 15.3%. For the same compound, the Potency [4] was “inactive”.

In the case of CC(C)[C@@H](CN1CC[C@@](C)(c2cccc(O)c2)[C@@H](C)C1)NC(=O)[C@H]1Cc2ccc(O)cc2CN1, the Potency [1] is reported as “inactive” and the Potency [2] is reported as 16.4 µM (active).
